Structures are written as SMILES. Results filed as inconclusive are left out. Entries that show only a call come without a potency. Active and inactive are the calls of the source. Calls follow the shape of the dose curve; as a rule, active = well fitted inhibition curve with a large enough effect; inconclusive = small, poorly fitted or top-dose-only effect, or effect the other way; inactive = flat fitted curve, though single readings scatter.

Potency data for 40 compounds are collected here from PubChem BioAssay AID493168 (National Center for Advancing Translational Sciences (NCATS), 2011).
Potency is read from the fitted curve at half-maximal effect.

Chain of Ubiquitin carboxyl-terminal hydrolase 2 (Homo sapiens) (O75604 whole entry, looked up): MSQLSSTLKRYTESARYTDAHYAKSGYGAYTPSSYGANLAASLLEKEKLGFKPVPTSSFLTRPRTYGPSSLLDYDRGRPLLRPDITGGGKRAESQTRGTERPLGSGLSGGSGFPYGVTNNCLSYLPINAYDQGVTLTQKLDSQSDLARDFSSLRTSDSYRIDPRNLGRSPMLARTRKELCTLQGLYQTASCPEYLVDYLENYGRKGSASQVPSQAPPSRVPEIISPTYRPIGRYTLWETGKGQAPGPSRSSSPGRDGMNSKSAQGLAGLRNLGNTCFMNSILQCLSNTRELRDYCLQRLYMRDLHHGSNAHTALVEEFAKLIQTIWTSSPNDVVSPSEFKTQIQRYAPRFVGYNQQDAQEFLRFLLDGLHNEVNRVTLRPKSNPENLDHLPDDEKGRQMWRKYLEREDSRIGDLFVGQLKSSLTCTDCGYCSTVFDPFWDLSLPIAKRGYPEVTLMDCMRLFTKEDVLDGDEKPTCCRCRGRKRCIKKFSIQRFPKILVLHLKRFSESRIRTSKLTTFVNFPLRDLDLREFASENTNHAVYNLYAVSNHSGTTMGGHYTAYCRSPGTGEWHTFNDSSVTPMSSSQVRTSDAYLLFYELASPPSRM

The assay has as its target Ubiquitin carboxyl-terminal hydrolase 2 (Homo sapiens) (UniProt O75604). Kind of assay: Confirmation Assay for Inhibitors of Ubiquitin-specific Protease USP2a Using CHOP2 as the Reporter. Also: nearly all actives have a fitted effect of over 55% in size. Particulars: USP2 core, Ub-CHOP2 coupled reporter fluorescence; series mostly up to 38.3 µM. From the text: NIH Molecular Libraries Probe Centers Network [MLPCN] NIH Chemical Genomics Center [NCGC] MLSCN Grant: XO1-MH079852-01 PI Name: Nicholson, Ben. Progenra Inc, Malvern, PA NCGC Assay Overview: Homeostasis of cellular proteins is maintained through a combination of synthesis and degradation. The pathway that accounts for the majority of protein degradation is the ubiquitin-proteasomal pathway. Ubiquitin (Ub) is highly conserved in all cells and the generation of a multi-Ub chain typically targets proteins for degradation by the proteasome. However, ubiquitination is highly reversible and dynamic. Deubiquitination, the reverse process, is catalyzed through the action of enzymes referred to as isopeptidases or deubiquitinating enzymes (DUBs). This group of enzymes is collectively responsible for maintaining adequate pools of free ubiquitin and regulating the ubiquitination status of cellular proteins. The class of DUBs referred to as the ubiquitin-specific proteases (USP) family functions endoproteolytically to cleave Ub chains from a wide range of protein substrates. USP2a deubiquitinates fatty acid synthase (FASN) which has recently been identified as an emerging oncology target. To identify inhibitors of USP2a a cell-free assay was employed. […] The reporter enzyme chosen is an […] called CHOP2, which is activated when the Ub is cleaved by USP2. The free and now activated reporter can subsequently act on its reporter substrate. Thus, this coupled assay gives a fluorescent read-out at excitation/emission wavelengths of 485/531. The assay was developed by Progenra, Inc. and has been licensed for sale by LifeSensors, Inc. as Ub-CHOP2-Reporter-Kit (#PR1101).
NCGC Assay Protocol Summary: The assay buffer, prepared fresh at the day of the assay, contains 20mM Tris-HCl pH 8.0, 2mM CaCl2, 2mM beta-Mercaptoethanol, 0.05% CHAPS. 3ul of 20nM (10nM final) USP2 core, which is stored on ice, is dispensed into a medium-binding black solid Kalypsys 1,536 well plate using the Kalypsys dispenser. The assay plate is then pinned with 23nL compound with the Kalypsys pintool in columns 5-48. The controls are pinned as follows: column 1 two-fold dilutions of 2M NEM in duplicate; column 2 2M NEM (final concentration 38.2mM); column 3&4 DMSO. The assay plate is incubated at RT for 30min. Subsequently, 1.5uL of 100nM (25nM final) Ub-CHOP2 and 1.5uL of 100nM (25nM final) Reporter Substrate (both stored on ice and protected from light) were dispensed into the plate using the Kalypsys dispenser. Plates were read after 60min RT incubation on a ViewLux (Perkin Elmer) plate reader using the following wavelengths Ex 485nm /Em 531nm. Data were normalized to the to AC100 inhibition (NEM). Concentration-response curves were fitted to the normalized data and the concentration-response curves were then classified based on curve quality (r2), response magnitude and degree of measured activity. The time zero reading was used to flag fluorescence artifacts. Keywords: ubiquitination, deubiquitination, proteases, profluorescent, MLSMR, MLPCN, NIH Roadmap, qHTS, NCGC
As for `Cc1cnc(N)c2c(=O)oc3ccccc3c12`, the Potency result is “inactive”.

Consider `COc1ccc(C(=O)N/C(=C\c2cccs2)C(=O)N2CCN(C)CC2)cc1OC`, for which the Potency entry is “inactive”.

Consider `CN1CCN(CCCCOc2ccc(F)cc2)CC1`, for which the Potency result was “inactive”.

For `Cn1cccc1CC(=O)N/N=C/C=C/c1ccco1`, the Potency entry was “inactive”.

On to `CCCn1nnc(NC(=O)c2cccc(OCC(C)C)c2)n1`, for which the Potency result is “inactive”.

Consider `COC(=O)c1c(O)c2c([nH]c1=O)CCCC2`, for which the Potency entry is “inactive”.

On to `Cc1csc(NC(=O)CCn2c(=O)sc3ccccc32)n1`, for which the Potency entry is “inactive”.

Regarding `CCOC(=O)CN1C(=O)S/C(=C/c2ccc(O)c([N+](=O)[O-])c2)C1=O`, the Potency result is “inactive”.

As for `CC1CC(C)CN(C(=O)CSc2nnc(-c3ccc(Cl)cc3)o2)C1` (stereo not given), the Potency result was “inactive”.

As for `COC(=O)CCC(=O)Nc1sc2c(c1C#N)CCCC2`, the Potency result is “inactive”.

Turning to `Nc1ccc(C2=Nc3cccc4cccc(c34)N2)cc1`, the Potency entry is “inactive”.

As for `Cc1cc(-c2csc(NCc3ccccc3)n2)c(C)n1C`, the Potency was 18.5 µM (active).

Turning to `Cc1ccc(N(CC(=O)Nc2ccc(S(=O)(=O)N3CCOCC3)cc2)S(C)(=O)=O)cc1C`, the Potency result is “inactive”.

As for `O=C(CN1CCOCC1)Nc1ccc(C2CCCCC2)cc1`, the Potency entry was “inactive”.

Consider `CCOC(=O)COc1ccccc1/C=N/O`, for which the Potency result was “inactive”.

As for `C[C@@H]1CN([C@@H](C)CO)C(=O)c2cc(NC(=O)CCC(F)(F)F)ccc2O[C@H]1CN(C)S(=O)(=O)c1ccc(Cl)cc1`, the Potency result is “inactive”.

As to `COc1ccc(/C=C(\NC(=O)c2ccc(OC)c(OC)c2)C(=O)N2CCN(C)CC2)cc1`, the Potency result was “inactive”.

`CC1Cc2ccccc2N1C(=O)Cn1c(=O)oc2cc(S(=O)(=O)NC3CCCC3)ccc21` (stereo not given): the Potency result was “inactive”.

As to `Cc1ccc(C(C(=O)NC2CCCC2)N2CCc3ccccc32)cc1` (stereo not given), the Potency result was “inactive”.

Consider `CCCNC(=O)NCc1ccc(N2CCCC2=O)cc1`, for which the Potency entry was “inactive”.

Regarding `CCCCCCCCCCCCCCCC[N+](C)(C)CCN(Cc1ccc(OC)cc1)c1ncccn1`, the Potency was 11.7 µM (active).

For the compound `CC(C)(C)NC(=O)C(c1ccco1)N(C(=O)c1ccc(CN2CCOCC2)o1)c1ccccc1` (stereo not given), the Potency result is “inactive”.

For the compound `CCn1c(CN2CCOCC2)nnc1SCC(=O)Nc1ccc(C(C)=O)cc1`, the Potency entry was “inactive”.

Take `O=C(NCCOC(=O)c1ccccc1C(=O)OCCNC(=O)c1cccnc1)c1cccnc1`: the Potency result is “inactive”.

Regarding `CCOc1cc(/C=C/c2nc3cc(C)c(C)cc3s2)ccc1OCC(=O)N1CCOCC1`, the Potency result was “inactive”.

Turning to `O=C(CSc1ncn[nH]1)Nc1ccc(Br)cc1F`, the Potency entry is “inactive”.

As for `Cc1ccc(C(=O)N(c2c(C)n(C)n(-c3ccccc3)c2=O)C(C)C)cc1`, the Potency entry was “inactive”.

In the case of `COc1ccccc1C(=O)N1CCN=C1SC`, the Potency entry was “inactive”.

For `CC(C)CCn1c(CN2CCN(C(=O)c3ccco3)CC2)nc2c1c(=O)n(C)c(=O)n2C`, the Potency entry is “inactive”.

For `O=C(CSc1ccc2nnc(-c3cccc(F)c3)n2n1)N1CCCc2ccccc21`, the Potency entry was “inactive”.

On to `O=C(NC1CCCCC1)C(c1ccco1)N(C(=O)c1csnn1)c1cccc(F)c1` (stereo not given), for which the Potency entry was “inactive”.

Take `COc1ccccc1C1NC(c2ccccc2OC)C(C)C(=O)C1C` (stereo not given): the Potency entry was “inactive”.

With `CCCCCc1ccc(OCCOCCn2c[n+](C)c3ccccc32)c(CCCCC)c1`, the Potency result was “inactive”.

With `C=CC[C@@H](CC(=O)N(CCO)Cc1ccccc1)C(=O)NCCOC(=O)[C@H](CC=C)CC(=O)OC(C)(C)C`, the Potency entry was “inactive”.

Take `c1ccc(CN2CCN(CCOCCOc3cccc4ccccc34)CC2)cc1`: the Potency entry was “inactive”.

As for `CCOc1cccc(NC(=O)/C(C#N)=C\c2cn(CC(=O)O)c3ccccc23)c1`, the Potency result was “inactive”.

For `Oc1ccc(/C=N/NC(=S)N/N=C/c2ccc(O)cc2)cc1`, the Potency result is “inactive”.

With `COCc1cc(C)nc(OCC(=O)N/N=C\c2cc(C)n(-c3cccc(C(F)(F)F)c3)c2C)c1C#N`, the Potency result is “inactive”.

In the case of `COc1ccc(CC(=O)c2ccccc2C(=O)O)cc1`, the Potency entry is “inactive”.

Take `COC(=O)CCC/C=C1/SCC(NC(=O)c2ccccc2)C1=O` (stereo not given): the Potency entry is “inactive”.
